In assay [1] the target is Mitogen-activated protein kinase 10 (Mus musculus) (UniProt Q61831). The assay can be described thus: JNK3 AlphaScreen Assay (AID 530; active = well fitted curve in either direction with a large enough effect, not every such curve was filed as active;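 also: kinase came from lysate of stimulated human HepG2 cells; signal reports phosphorylation of biotinylated GST-cJun 1-79 at Ser73 with 10 µM ATP; % is scaled to controls: 0 for no effect and ±100 for the full control effect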). The method in brief: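 Kinase buffer: 20 mM Tris-HCl pH 7.6, 10 mM MgCl2, 1 mM DTT, 0.1 mM Na3VO4, 0.01% Tween-20; ATP 10 uM. Substrate biotin-GST-cJun(1-79), enzyme from activated HepG2 lysates. Detection by Ser73 phospho-antibody AlphaScreen.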
A general note: Bead proximity is the source of the signal in Alpha formats.

Assay [2] is described as follows: Cell Viability - N2a (AID 540).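 Also: cells exposed to compound for 40 h at 37 °C; plate controls were DMSO alone for no effect and tamoxifen control for full effect; nearly all actives have a fitted effect of over 45% in size.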 The following applies: N2a mouse neuroblastoma cell viability; activity change, negative = cytotoxicity: at 92.2 µM (top of the series). The method in brief:
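N2a mouse neuroblastoma, 1500 cells/well, 5 hr settle; compound 40 hr, 37 °C; CellTiter-Glo 20 min RT; luminescence; Hill-fit AC50.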

The nature of assay [3]: Cell Viability - HUV-EC-C (AID 542).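 Also: cells exposed to compound for 40 hours; % is scaled to controls: 0 for no effect and ±100 for the full control effect; nearly all actives have a fitted effect of over 35% in size.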 The method in brief: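 Luminescent ATP read-out (CellTiter-Glo, 20 min room temperature) after 40 hr compound treatment of HUV-EC-C cells at 37 °C. Concentration-response data fitted with the standard Hill equation to give AC50; tamoxifen and doxorubicin served as positive controls.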
Assay [4] can be described thus: Cell Viability - Renal Proximal Tubule (AID 545).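 Also: cells exposed to compound for 40 hours; 0% = DMSO only and -100% = 100 µM tamoxifen; nearly all actives have a fitted effect of over 40% in size.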 The method in brief: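 Primary rat renal proximal tubule cells (1000/well) were treated with compounds for 40 hr at 37 °C in complete medium. Intracellular ATP was measured by CellTiter-Glo luminescence, and AC50 values came from Hill-equation fits of concentration-response data.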
Assay [5] is described as follows: Cellular Toxicity (caspase-3) Mesangial (AID 660).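 Also: combined caspase 3 and 7 activity read by Caspase-Glo luminescence; cells exposed to compound for 16 h before the caspase read.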 The method in brief: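 Luminescent Caspase-Glo 3/7 readout (aminoluciferin substrate cleavage, 20 min RT) after 16 h compound exposure at 37 °C of normal human mesangial cells. Signal increase normalized between DMSO basal and 100 uM tamoxifen; Hill-equation AC50.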
The nature of assay [6]: Cellular Toxicity (caspase-3) Renal Proximal Tubule (AID 667).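 Also: cells exposed to compound for 16 hours at 37 °C before detection; 0% = DMSO basal and 100% = 10 µM staurosporine.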 The method in brief: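 Primary rat proximal tubule cells, 1000/well, 5 h plating at 37 °C, then compound 16 h at 37 °C. Caspase-Glo 3/7 reagent, 1 h RT, luminescence. Normalized to DMSO (basal) and 10 uM staurosporine (100%); Hill-fit AC50.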
Assay [7] addresses Cytochrome P450 3A4 (Homo sapiens) (UniProt P08684). The experiment in a line: qHTS Assay for Inhibitors and Substrates of Cytochrome P450 3A4 (AID 884). Also: nearly all actives have a fitted effect of over 50% in size. Also: potency is read from the fitted curve at half-maximal effect. The method in brief: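 Luminescent readout of luciferin produced by CYP3A4 (20 nM) dealkylation of Luciferin-PPXE, 25 uM (its KM). NADPH-driven reaction ran 60 min at RT after 10 min compound preincubation; data scaled to 57 uM ketoconazole as 100% inhibition.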
For orientation: Quantitative high-throughput screening tests each substance at several concentrations.

The nature of assay [8]: MultiTox-Fluor Cytotoxicity Assay - LYMP1-001 - Live Cells (AID 947).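 Also: 0% = DMSO only and full inhibition = tetraoctylammonium bromide control.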
Assay [9] in a line: Cell Viability - LYMP2-005 (AID 967).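 Also: plate controls were DMSO only for no effect and 92 µM tetraoctylammonium bromide control for full effect.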 The method in brief: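 CellTiter-Glo luminescence (cellular ATP) read-out; LYMP2-005 lymphoblastoid cells, 2500/well, 5 h pre-incubation, then 24 h compound exposure at 37 C in complete medium. Tetraoctylammonium bromide positive control; AC50 by standard Hill fit.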
The nature of assay [10]: Cell Viability - LYMP2-010 (AID 981).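 Also: cells exposed to compound for 24 hours at 37 °C; % is scaled to controls: 0 for no effect and ±100 for the full control effect; nearly all actives have a fitted effect of over 55% in size.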 In a few lines: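 qHTS cytotoxicity, 1536-well: 2500 cells/well, 5 hr settle, 24 hr compound at 37 C, CellTiter-Glo 30 min RT, luminescence read. Decrease in ATP = toxicity; AC50 via standard Hill equation. Positive control tetraoctylammonium bromide.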
Assay [11] in a line: Cell Viability - LYMP2-016 (AID 984).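 Also: cells exposed to compound for 24 hours at 37 °C; % is scaled to controls: 0 for no effect and ±100 for the full control effect; nearly all actives have a fitted effect of over 55% in size.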 The method in brief: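 Human lymphoblastoid cells (LYMP2-016), 2500/well in complete medium, preincubated 5 hr at 37 C, then compound-treated 24 hr at 37 C. Intracellular ATP read by CellTiter-Glo luminescence after 30 min at room temperature; AC50 from Hill-equation concentration-response fits.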
Assay [12] in a line: Cell Viability - LYMP2-024 (AID 988).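 Also: plate controls were DMSO only for no effect and 92 µM tetraoctylammonium bromide for full effect; nearly all actives have a fitted effect of over 60% in size.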 The method in brief: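 ATP-based luminescence (CellTiter-Glo, 30 min RT) after 24 h compound exposure at 37 C of 2500 lymphoblastoid cells/well; decrease in ATP taken as cytotoxicity. qHTS concentration-response fitted to standard Hill equation for AC50.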
Assay [13] is described as follows: qHTS assay for small molecule antagonists of retinoid X receptor alpha signaling (AID 588546).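 Also: cells stimulated with 9-cis-retinoic acid as agonist; % is scaled to controls: 0 for no effect and ±100 for the full control effect.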 The following applies: HEK293T RXRa-UAS-bla, beta-lactamase ratio, antagonist mode; measured here: W530 green channel, cytotoxicity proxy. In a few lines: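 Beta-lactamase reporter inhibition, read as CCF4 fluorescence ratio (ex 405, em 460/530 nm) after 2 h at RT. HEK293T UAS-bla cells, 2500/well, were stimulated with 9-cis-RA at 500 or 100 nM final alongside test compound for 18 h at 37 C.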

For assay [14], the target named is Voltage-gated inwardly rectifying potassium channel KCNH2 (Homo sapiens) (UniProt Q12809). The experiment in a line: qHTS Assay for Small Molecule Inhibitors of the Human hERG Channel Activity (AID 588834).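 Also: top concentration of the series differs between compounds; % is scaled to controls: 0 for no effect and ±100 for the full control effect; lower thallium flux fluorescence means stronger hERG block; nearly all actives have a fitted effect of over 50% in size.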 In a few lines: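 In hERG-transduced U2OS cells, dye-loaded for 1 hr at room temperature in dark, test compounds incubated 10 min at 37 °C before thallium stimulation. AC50 values derived by Hill modelling of concentration-response.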
Sequence of Voltage-gated inwardly rectifying potassium channel KCNH2 (Homo sapiens) (Q12809 whole entry, looked up): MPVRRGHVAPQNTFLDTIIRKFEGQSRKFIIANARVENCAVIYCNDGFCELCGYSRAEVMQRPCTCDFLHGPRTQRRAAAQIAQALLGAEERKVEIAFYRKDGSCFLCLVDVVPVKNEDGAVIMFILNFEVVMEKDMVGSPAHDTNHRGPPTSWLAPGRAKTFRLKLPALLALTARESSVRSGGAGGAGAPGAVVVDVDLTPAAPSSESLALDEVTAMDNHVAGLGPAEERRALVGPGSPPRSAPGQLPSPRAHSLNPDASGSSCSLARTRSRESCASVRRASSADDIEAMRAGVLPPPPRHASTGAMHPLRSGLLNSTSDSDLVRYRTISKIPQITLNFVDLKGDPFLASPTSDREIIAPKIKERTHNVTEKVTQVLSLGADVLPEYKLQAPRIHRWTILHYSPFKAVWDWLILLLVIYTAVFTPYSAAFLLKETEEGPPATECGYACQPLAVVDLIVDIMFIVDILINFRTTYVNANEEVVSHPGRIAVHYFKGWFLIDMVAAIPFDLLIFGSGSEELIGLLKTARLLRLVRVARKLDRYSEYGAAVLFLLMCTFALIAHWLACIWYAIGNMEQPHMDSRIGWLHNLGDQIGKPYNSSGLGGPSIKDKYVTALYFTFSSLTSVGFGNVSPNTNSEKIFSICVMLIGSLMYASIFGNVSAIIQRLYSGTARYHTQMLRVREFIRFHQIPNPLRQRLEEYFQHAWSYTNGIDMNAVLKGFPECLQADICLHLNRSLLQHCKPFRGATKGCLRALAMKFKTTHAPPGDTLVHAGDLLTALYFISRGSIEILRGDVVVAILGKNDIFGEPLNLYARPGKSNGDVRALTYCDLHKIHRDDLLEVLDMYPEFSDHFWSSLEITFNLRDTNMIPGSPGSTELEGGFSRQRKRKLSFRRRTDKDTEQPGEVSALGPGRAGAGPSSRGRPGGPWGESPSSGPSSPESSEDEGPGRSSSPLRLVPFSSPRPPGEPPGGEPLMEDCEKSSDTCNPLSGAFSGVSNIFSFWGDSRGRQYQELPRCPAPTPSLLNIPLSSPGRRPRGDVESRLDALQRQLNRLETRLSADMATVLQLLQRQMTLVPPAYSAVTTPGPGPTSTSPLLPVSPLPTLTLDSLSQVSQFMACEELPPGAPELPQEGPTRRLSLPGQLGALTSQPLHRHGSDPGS

A short description of assay [15]: qHTS assay for small molecule disruptors of the mitochondrial membrane potential - 1 hr assay (AID 651754; calls by dose curve; also: nearly all actives have a fitted effect of over 35% in size; also: potency is read from the fitted curve at half-maximal effect). In a few lines: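 Read-out: dye fluorescence at 490 nm ex/535 nm em (monomers) and 540 nm ex/590 nm em (aggregates) in HepG2 cells. Compound exposure 1 hr at 37C, followed by 30 min dye loading.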
Assay [16] is described as follows: qHTS assay for cell viability of HEK293 cells (AID 743288). Also: % is scaled to controls: 0 for no effect and ±100 for the full control effect; nearly all actives have a fitted effect of over 50% in size. The following applies: ATP luminescence (CellTiter-Glo), 18 h, stronger effect = lower value. The method in brief:
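After 18 h compound exposure at 37 C, parental HEK293 cells (2,000/well) are lysed with CellTiter-Glo and luminescence is read following 30 min at room temperature.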

The target in assay [17] is Nuclear receptor subfamily 1 group I member 2 (Rattus norvegicus) (UniProt Q9R1A7). The assay can be described thus: qHTS assay for small molecule activators of the rat pregnane X receptor (rPXR) signaling pathway (AID 651751; call rule not given here; also: 0% is about no effect). The following applies: rPXR reporter cells, luciferase (One-Glo), 24 h.
Sequence of Nuclear receptor subfamily 1 group I member 2 (Rattus norvegicus) (Q9R1A7 whole entry, looked up): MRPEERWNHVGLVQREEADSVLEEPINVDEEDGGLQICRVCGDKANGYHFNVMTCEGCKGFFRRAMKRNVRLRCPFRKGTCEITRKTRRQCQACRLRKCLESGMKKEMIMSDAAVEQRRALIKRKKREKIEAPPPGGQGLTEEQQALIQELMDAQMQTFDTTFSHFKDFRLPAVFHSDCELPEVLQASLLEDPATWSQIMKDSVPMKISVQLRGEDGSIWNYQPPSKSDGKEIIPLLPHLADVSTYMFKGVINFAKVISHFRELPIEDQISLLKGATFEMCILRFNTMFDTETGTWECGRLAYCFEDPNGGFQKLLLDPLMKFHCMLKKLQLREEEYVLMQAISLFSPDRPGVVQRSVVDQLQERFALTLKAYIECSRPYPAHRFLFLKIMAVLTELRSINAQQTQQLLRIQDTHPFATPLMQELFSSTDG
Assay [18] in a line: qHTS assay for small molecule activators of the human pregnane X receptor (PXR) signaling pathway (AID 720659; call rule not given here; also: 0% is about no effect).
Assay [19] is described as follows: Cell Viability - Mesenchymal (AID 546).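 Also: cells exposed to compound for 40 hours before reading; 0% = DMSO only and -100% = 100 µM tamoxifen.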 The method in brief: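 CellTiter-Glo luminescence (intracellular ATP, 20 min room temperature) after 40 hr compound exposure at 37 °C of 1000 glomerulus-derived human kidney mesenchymal cells/well; AC50 values obtained by fitting qHTS concentration-response data to the Hill equation.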
For assay [20], the target named is Vitamin D3 receptor (Homo sapiens) (UniProt P11473). The assay can be described thus: qHTS assay for small molecule antagonists of vitamin D receptor signaling (AID 588541; calls by dose curve;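 also: receptor activated by calcitriol during compound treatment; % is scaled to controls: 0 for no effect and ±100 for the full control effect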). The method in brief: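 Antagonist-mode beta-lactamase reporter assay: HEK293T VDR-UAS-bla cells were exposed to titrated compound alongside 1-alpha,25-dihydroxyvitamin D3 at 3 nM final for 16 h. Values were normalized to the 50 nM agonist control and DMSO basal, with IC50 and efficacy from Hill equation fits.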
Sequence of Vitamin D3 receptor (Homo sapiens) (P11473 whole entry, looked up): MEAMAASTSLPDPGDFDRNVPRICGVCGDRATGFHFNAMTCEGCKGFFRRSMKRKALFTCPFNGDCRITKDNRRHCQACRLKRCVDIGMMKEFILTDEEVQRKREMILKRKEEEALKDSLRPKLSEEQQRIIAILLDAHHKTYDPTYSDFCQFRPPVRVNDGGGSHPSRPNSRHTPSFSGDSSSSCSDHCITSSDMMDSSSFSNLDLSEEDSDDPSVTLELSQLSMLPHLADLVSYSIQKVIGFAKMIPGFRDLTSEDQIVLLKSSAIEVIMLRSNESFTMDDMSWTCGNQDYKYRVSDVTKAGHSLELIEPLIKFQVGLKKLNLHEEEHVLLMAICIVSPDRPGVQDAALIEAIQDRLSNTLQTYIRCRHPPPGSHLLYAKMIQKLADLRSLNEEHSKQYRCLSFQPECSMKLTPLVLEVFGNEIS

Values joined by “and” are separate entries in the source; they are usually repeats but may differ in a detail not shown here. Equal values may be shown once. Records with an inconclusive call do not appear. Active and inactive are the calls of the source. Unless noted, calls follow the shape of the dose curve; as a rule, active = well fitted curve in the direction sought with a large enough effect; inconclusive = small, poorly fitted or top-dose-only effect, or another doubt; inactive = no such curve, though single readings can be large; an effect the other way counts as inactive or inconclusive.

Sequence of Cytochrome P450 3A4 (Homo sapiens) (P08684 whole entry, looked up): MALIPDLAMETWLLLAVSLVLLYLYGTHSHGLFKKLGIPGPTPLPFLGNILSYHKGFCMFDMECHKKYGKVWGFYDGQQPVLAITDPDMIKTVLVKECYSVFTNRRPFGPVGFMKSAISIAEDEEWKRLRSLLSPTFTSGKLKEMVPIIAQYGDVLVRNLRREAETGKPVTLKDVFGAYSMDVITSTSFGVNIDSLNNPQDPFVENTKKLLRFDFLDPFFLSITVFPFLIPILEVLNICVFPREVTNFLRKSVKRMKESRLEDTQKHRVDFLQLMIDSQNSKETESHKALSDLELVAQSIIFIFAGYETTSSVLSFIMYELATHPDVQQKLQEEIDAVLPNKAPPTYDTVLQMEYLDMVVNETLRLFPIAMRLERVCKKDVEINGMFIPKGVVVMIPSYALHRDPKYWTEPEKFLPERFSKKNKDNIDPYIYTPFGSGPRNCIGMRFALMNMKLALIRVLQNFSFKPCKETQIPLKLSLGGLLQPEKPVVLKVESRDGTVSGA

As to `O=[N+]([O-])c1cccc2c([N+](=O)[O-])cccc12`, the Potency entry in assay [1], in assay [2], in assay [3], in assay [7], in assay [9] and in assay [10] was “inactive” throughout. For the same compound, the Potency entry in assay [11], in assay [12], in assay [14] and in assay [15] was “inactive” in each case. Moreover, the outcome in assay [4], in assay [5], in assay [6], in [8] and in assay [18] was inactive. Besides, the max response in assay [13] was -12.9%; in assay [16], -6.41% (inactive); in assay [17], -2.66% (inactive).

Turning to `S=c1[nH]c2ccccc2[nH]1`, the Potency entry in assay [1], in assay [2], in assay [3], in assay [19], in assay [9] and in assay [10] was “inactive” each time. The Potency entry in assay [11], in assay [12], in [14] and in assay [15] was “inactive” in each case. For the same compound, the call in assay [5] and in [18] was inactive. Also, in assay [7], the Potency was 10 µM (active). The max response in assay [13] was -17.8%; in assay [16], 7.64% (inactive); in assay [17], -7.5% (inactive).

With `O=C(Cl)OCc1ccccc1`, the Potency entry in assay [1], in [2], in assay [3], in assay [7], in [9] and in assay [10] was “inactive” throughout. The Potency entry in assay [11], in [12], in assay [14] and in assay [15] was “inactive” each time. Also, the result in [4], in [5], in [6], in assay [8], in [20] and in assay [18] was inactive. Besides, the max response in [13] was -3.27%; in [16], -3.33% (inactive); in assay [17], 4.69% (inactive).

As for `Cc1ccc([N+](=O)[O-])cc1`, the Potency result in assay [1], in assay [2], in [19], in assay [7], in [9] and in [10] was “inactive” throughout. Further, the Potency entry in [11], in assay [12], in assay [14] and in assay [15] was “inactive” each time. Further, the result in [4], in assay [5], in assay [8], in [20] and in assay [18] was inactive. Also, the max response was 1.21% in assay [13], 0.535% (inactive) in assay [16] and 3.32% (inactive) in [17].

In the case of `CN=C=O`, the Potency result in [1], in assay [2], in assay [3], in [19], in assay [7] and in [10] was “inactive” each time. Further, the Potency entry in [11], in assay [12], in [14] and in [15] was “inactive” each time. The outcome in assay [5], in assay [6], in assay [8] and in assay [18] was inactive. In addition, the max response in assay [13] was -1.71%; in assay [17], 8.83% (inactive).

As to `Cc1cc(-c2ccc(N)c(C)c2)ccc1N`, the Potency result in [1], in assay [2], in assay [3], in [9], in assay [10] and in [11] was “inactive” in each case. Also, the Potency entry in assay [12] and in [14] was “inactive” in each case. Further, the compound was called inactive in [4], in assay [6], in assay [8] and in assay [20]. For the same compound, the max response in assay [13] was -15.7% and -12.6% and -3.84%; in [16] it was -3.44% (inactive) and 7.54% (inactive) and -3.02% (inactive).

On to `COC(=O)Nc1cccc(OC(=O)Nc2cccc(C)c2)c1`, for which the Potency entry in [1], in [2], in assay [3], in assay [19], in [9] and in assay [10] was “inactive” in each case. For the same compound, the Potency entry in assay [11], in [12] and in assay [14] was “inactive” in each case. Further, the outcome in assay [4], in assay [5], in [6] and in assay [8] was inactive. In addition, the Potency in [7] was 25.1 µM (active); in assay [15], 42.2 µM (active). The max response is -2.23% in [13] and -7.47% (inactive) in [16].

For the compound `CC(C)CC(C)N` (stereo unspecified), the Potency result in assay [1], in [2], in assay [3], in assay [19], in assay [7] and in assay [9] was “inactive” throughout. Also, the Potency result in [10], in assay [11], in assay [12], in assay [14] and in assay [15] was “inactive” in each case. Moreover, the compound was classed as inactive in assay [5], in [6], in assay [8] and in assay [18]. The max response in assay [13] is -2.75%; in [16], 1.65% (inactive); in assay [17] it was 0.275% (inactive).

These data come from PubChem BioAssay (NCATS).
